Activity calls are given as the source filed them.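 How the source made its calls, unless noted: active means NADPH fluorescence slope more negative than the mean of all samples by about 3 SD, 99.7% confidence; inactive means the rest.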
How the values were obtained:
[1] = inhibitors of TNFa-induced NFkB p65 translocation, primary screen, imaging, HUVEC, MLSMR starter and 10KST1 sets (AID 438;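 active means inhibition above 20% together with a positive visual image hit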;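 further: compound added about 3h40 before a 20 min TNFalpha stimulation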;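 on inhibition: signal is the nuclear over cytoplasmic p65 intensity ratio per well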); conditions: HUVEC TNFa-induced p65 nuclear translocation; cell count: measured here: nuclei count (cytotoxicity indicator), at 2.08 µM; inhibition: at 2 µM, stronger effect = higher value, 0% TNFa-plus-vehicle, 100% no-TNFa wells
[2] = inhibitors of mutant huntingtin aggregation, primary screen, imaging, exon1htt(103Q)mCFP cells, high-content imaging (AID 483;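 active means visual image review flags a hit and inhibition of aggregation exceeds 20%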;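 further: compound exposure lasted 3 days before fixation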;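 on nuclei count: percent of the per-plate median nuclei count of sample wells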); conditions: exon1htt(103Q)mCFP cell line, aggregate imaging, at 2 µM; inhibition of aggregation: stronger effect = higher value; nuclei count: measured here: cell count, toxicity
[3] = inhibitors of E-selectin induction by TNFa, primary screen, imaging, HUVEC, immunofluorescence, MLSMR starter and 10KST1 sets (AID 487;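 active means visually confirmed hit in the image check and inhibition above 20%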;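 on inhibition: signal is fraction of cell area covered by stained E-selectin grains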;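 on nuclei count: 100% = median nuclei count of all wells on the same plate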); conditions: HUVEC TNFalpha-induced E-selectin immunofluorescence imaging, at 2 µM; inhibition: stronger effect = higher value; nuclei count: measured here: cell number, toxicity
[4] = biological target: Voltage-gated potassium channel subunit beta-2 (Rattus norvegicus) (UniProt P62483); experiment: KvBeta enzyme negative modulators, primary screen, biochemical, NADPH fluorescence (AID 622;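 active means fluorescence slope higher than the sample average by over 3 SD, cut at about -0.22 in these data, passing the limit was not always enough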;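 further: slope of raw intensity against log time taken from 70 to 1610 s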); conditions: recombinant KvBeta, 4-cyanobenzaldehyde reduction, at 10 µM, stronger effect = higher value
[5] = biological target: Voltage-gated potassium channel subunit beta-2 (Rattus norvegicus) (UniProt P62483); experiment: KvBeta positive modulators, primary screen, biochemical, NADPH fluorescence (AID 623); conditions: Recombinant KvBeta, NADPH fluorescence decrease slope, 10 min; at 10 µM; stronger effect = lower value;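 further: fluorescence intensity change per second fitted from 20 to 320 s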
[6] = biological target: Alpha-2C adrenergic receptor (Homo sapiens) (UniProt P18825); experiment: modulators of alpha2C/GIRK thallium flux, primary screen, cell-based, HEK293 alpha2C/GIRK1/2 (AID 624;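 active means fluorescence slope after compound addition differing from the mean of all screened samples at 99.7% confidence, in either direction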;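 further: slope of fluorescence ratio to pre-addition baseline per second over 15 to 24 s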); conditions: thallium flux BTC fluorescence, at 10 µM, actives lie on both sides
[7] = inhibitors of Sendai virus-induced IRF3 signaling, primary screen, TLR/RLR signaling modifier project, cell-based, Sendai virus stimulus, luciferase, 10K MLSCN set (AID 602276;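 active means inhibition at or above 50% at 10 µM; inactive means inhibition below 50%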;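 further: firefly luciferase from ISG56 promoter only with Renilla not read in this screen; 0% = Sendai virus plus DMSO and 100% = medium plus DMSO without virus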); conditions: HEK293 RL24 IRF3 luciferase reporter, at 10 µM, stronger effect = higher value
[8] = inhibitors of poly I:C-induced TLR3 signaling, primary screen, cell-based, poly I:C stimulus, luciferase, 10K MLSCN set (AID 602277;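 active means inhibition of the reporter signal at or above 50%; inactive means inhibition below 50%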); conditions: HEK293-TLR3 RL24 IRF3 luciferase reporter, at 10 µM, stronger effect = higher value

Chain of Alpha-2C adrenergic receptor (Homo sapiens) (P18825 whole entry, looked up): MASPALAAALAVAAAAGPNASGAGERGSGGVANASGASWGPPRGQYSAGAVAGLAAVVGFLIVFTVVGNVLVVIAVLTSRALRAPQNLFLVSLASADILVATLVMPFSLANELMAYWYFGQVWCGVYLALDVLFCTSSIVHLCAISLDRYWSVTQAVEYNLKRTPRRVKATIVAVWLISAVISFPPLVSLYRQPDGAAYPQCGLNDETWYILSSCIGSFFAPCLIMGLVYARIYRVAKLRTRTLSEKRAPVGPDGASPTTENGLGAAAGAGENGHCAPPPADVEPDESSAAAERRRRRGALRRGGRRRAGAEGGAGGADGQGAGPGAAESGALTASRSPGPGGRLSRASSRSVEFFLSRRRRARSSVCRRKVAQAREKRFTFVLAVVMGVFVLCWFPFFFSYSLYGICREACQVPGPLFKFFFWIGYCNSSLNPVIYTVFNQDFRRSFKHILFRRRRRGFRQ
Chain of Voltage-gated potassium channel subunit beta-2 (Rattus norvegicus) (P62483 whole entry, looked up): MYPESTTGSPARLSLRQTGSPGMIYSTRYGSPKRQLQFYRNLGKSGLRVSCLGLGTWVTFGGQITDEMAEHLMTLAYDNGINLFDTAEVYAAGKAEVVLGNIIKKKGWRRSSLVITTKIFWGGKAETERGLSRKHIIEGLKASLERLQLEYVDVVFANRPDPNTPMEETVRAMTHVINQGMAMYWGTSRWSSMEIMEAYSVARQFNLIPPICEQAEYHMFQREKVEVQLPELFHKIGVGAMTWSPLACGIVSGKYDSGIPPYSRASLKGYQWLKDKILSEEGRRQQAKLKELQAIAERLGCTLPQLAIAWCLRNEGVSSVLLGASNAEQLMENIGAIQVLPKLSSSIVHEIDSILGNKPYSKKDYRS

Row | Compound | cell count [1] | inhibition [1] | inhibition of aggregation [2] | nuclei count [2] [%] | inhibition [3] | nuclei count [3] [%] | fluorescence slope [4] | NADPH fluorescence slope [5] | slope [6] | inhibition [7] | inhibition [8]
1 | CCOC(=O)CC(=O)c1cc(OC)c(OC)c(OC)c1 | 640 | -0.6% (inactive) | -4.2% (inactive) | 105 | -56% (inactive) | 106 | -0.432 (inactive) | -2.1e-05 (inactive) | 0.00534 (inactive) | 5.89% (inactive) | 12.4% (inactive)
2 | CCCCCn1c(CN2CCN(c3cccc(Cl)c3)CC2)nc2c1c(=O)n(C)c(=O)n2C | 775 | 0.9% (inactive) | -13% (inactive) | 109 | -32.5% (inactive) | 113 | -0.371 (inactive) | -6e-05 (inactive) | 0.00648 (inactive) | -3% (inactive) | -10.4% (inactive)
3 | Cn1cnc(S(=O)(=O)Nc2ccc(C(F)(F)F)cc2)c1 | 480 | 2.2% (inactive) | -3.4% (inactive) | 117 | 14.3% (inactive) | 103 | -0.357 (inactive) | -6.4e-05 (inactive) | 0.00601 (inactive) | 2.5% (inactive) | 18% (inactive)
4 | CCC(=O)Nc1ccc(Cl)c(NC(=O)C(C)C)c1 | 410 | 0.3% (inactive) | -10.3% (inactive) | 105 | -111% (inactive) | 81.5 | -0.47 (inactive) | -3.3e-05 (inactive) | 0.00567 (inactive) | 5.28% (inactive) | 25.2% (inactive)
5 | O=C(CCCC(=O)OCC(=O)NC1CCCC1)Nc1ccccn1 | 463 | 2.6% (inactive) | 1.1% (inactive) | 113 | -130% (inactive) | 179 | -0.6 (inactive) | -4.5e-05 (inactive) | 0.00354 (inactive) | 14% (inactive) | 17.5% (inactive)
6 | CCCCSc1nnc([C@H](C)NC(=O)OC(C)(C)C)o1 | 345 | 0.2% (inactive) | -2.7% (inactive) | 104 | -34.4% (inactive) | 112 | -0.266 (inactive) | -2.9e-05 (inactive) | 0.00436 (inactive) | 11.6% (inactive) | 14.8% (inactive)
7 | Cc1nn(C)c(C)c1CNC(=O)c1cc2n(n1)C(C(F)(F)F)CC(c1cccs1)N2 (centres undefined) | 565 | 1.9% (inactive) | -16.5% (inactive) | 95.1 | -65% (inactive) | 115 | -0.583 (inactive) | -6.9e-05 (inactive) | 0.00578 (inactive) | -2.09% (inactive) | -24.4% (inactive)
8 | O=C(Nc1ccc(Br)cc1F)c1sccc1-n1cccc1 | 616 | -12.7% (inactive) | -18.9% (inactive) | 103 | -10.6% (inactive) | 110 | -0.397 (inactive) | -3.4e-05 (inactive) | 0.00385 (inactive) | -1.64% (inactive) | -17.5% (inactive)
9 | CCN(CC)CCNC(=O)c1ccc(N2CCCCC2)c(NS(=O)(=O)c2ccc(C)cc2)c1 | 370 | 6.9% (inactive) | 1.6% (inactive) | 97.8 | -16% (inactive) | 122 | -0.557 (inactive) | -3.5e-05 (inactive) | 0.00347 (inactive) | 13.5% (inactive) | 13.1% (inactive)
10 | CCN(CC)S(=O)(=O)c1ccc(NC2c3ccccc3C(=O)N2CCN2CCOCC2)cc1 (centres undefined) | 534 | -12.6% (inactive) | 24.2% (inactive) | 95.3 | -147% (inactive) | 128 | -0.611 (inactive) | 1.3e-05 (inactive) | 0.00571 (inactive) | 4.22% (inactive) | 10.7% (inactive)
11 | Cc1ccc(N=C2NC(=O)CS2)c(C)c1 | 607 | 7.4% (inactive) | 22.3% (inactive) | 95.2 | 59.4% (active) | 76.3 | -0.47 (inactive) | -2.8e-05 (inactive) | 0.00603 (inactive) | 2.6% (inactive) | 21.7% (inactive)
12 | CCCn1nc(NC(=O)c2cccs2)c2cc3cc(OC)ccc3nc21 | 630 | -6.8% (inactive) | -8% (inactive) | 104 | -20.4% (inactive) | 112 | -0.119 (inactive) | 2.2e-05 (inactive) | 0.00675 (inactive) | -4.8% (inactive) | -37.7% (inactive)
13 | CCSc1ccccc1C(=O)Nc1cccc(OC)c1 | 421 | 0.8% (inactive) | -0.9% (inactive) | 112 | -1.4% (inactive) | 75 | -0.539 (inactive) | -8.4e-05 (inactive) | 0.00513 (inactive) | -8.73% (inactive) | -15.7% (inactive)
14 | COC(=O)c1cc2oc(C)cc2n1CC(=O)N(C)c1ccccc1 | 370 | -0.4% (inactive) | -4.7% (inactive) | 108 | -67.6% (inactive) | 115 | -0.347 (inactive) | -4.4e-05 (inactive) | 0.00693 (inactive) | 9.76% (inactive) | 30.2% (inactive)
15 | Cc1ccc(C(C)n2cc(C(=O)NCCN3CCN(C)CC3)nn2)cc1 (centres undefined) | 429 | 12.1% (inactive) | -6.7% (inactive) | 117 | -7.3% (inactive) | 119 | -0.575 (inactive) | -1.3e-05 (inactive) | 0.00588 (inactive) | 3.51% (inactive) | 7.62% (inactive)
16 | O=C(CN1CCC(O)(c2ccc3c(c2)OCO3)CC1)OC1CCCCC1 | 459 | -3.6% (inactive) | 28.4% (inactive) | 67.8 | -55.1% (inactive) | 99.5 | -0.313 (inactive) | -4.7e-05 (inactive) | 0.00487 (inactive) | 8.26% (inactive) | 15.6% (inactive)
17 | COc1cc(OC)nc(NC(=O)CSc2nc3ccccc3o2)n1 | 740 | -0.3% (inactive) | -30.6% (inactive) | 102 | -18.2% (inactive) | 107 | -0.609 (inactive) | -2.6e-05 (inactive) | 0.00329 (inactive) | 12.8% (inactive) | -3.75% (inactive)
18 | Oc1ccc2ccccc2c1CN1CCN(c2ccccc2F)CC1 | 564 | 2.2% (inactive) | 7.8% (inactive) | 107 | 9.5% (inactive) | 111 | -0.574 (inactive) | -3.4e-05 (inactive) | 0.00592 (inactive) | 9.17% (inactive) | 26.6% (inactive)
19 | C=C(C)c1cccc(C(C)(C)NC(=O)NCC2CCCO2)c1 (centres undefined) | 496 | 2.3% (inactive) | -23% (inactive) | 108 | -31.1% (inactive) | 113 | -0.362 (inactive) | -5.6e-05 (inactive) | 0.0056 (inactive) | 7.08% (inactive) | 9.27% (inactive)

Reference: PubChem BioAssay
